ChEMBL document CHEMBL3433997, “St. Jude Leishmania screening dataset” (2016)

How the values were obtained:
Assay type in all cases: functional
[1] = biological target: Solute carrier family 2, facilitated glucose transporter member 1 (Homo sapiens) (UniProt P11166); experiment: ST_JUDE_LEISH: Cytotoxicity at 2uM final concentration against transgenic Leishmania Mexicana promastigotes LmGLUT1 that are glucose transport deficient and complemented with the human glucose transporter GLUT1. Activity is measured by DNA content using SYBR green in vitro
[2] = biological target: Hexose transporter 1 (Plasmodium falciparum) (UniProt O97467); experiment: ST_JUDE_LEISH: Cytotoxicity at 2uM final concentration against transgenic Leishmania Mexicana promastigotes LmPfHT that are glucose transport deficient and complemented with the Plasmodium falciparum hexose transporter. Activity is measured by DNA content using SYBR green in vitro
[3] = biological target: Glucose transporter (Leishmania mexicana) (UniProt O61059); experiment: ST_JUDE_LEISH: Cytotoxicity at 2uM final concentration against transgenic Leishmania Mexicana promastigotes LmGT2 that are glucose transport deficient and complemented with the L. Mexicana glucose transporter 2. Activity is measured by DNA content using SYBR green in vitro

Sequence of Solute carrier family 2, facilitated glucose transporter member 1 (Homo sapiens) (P11166 whole entry): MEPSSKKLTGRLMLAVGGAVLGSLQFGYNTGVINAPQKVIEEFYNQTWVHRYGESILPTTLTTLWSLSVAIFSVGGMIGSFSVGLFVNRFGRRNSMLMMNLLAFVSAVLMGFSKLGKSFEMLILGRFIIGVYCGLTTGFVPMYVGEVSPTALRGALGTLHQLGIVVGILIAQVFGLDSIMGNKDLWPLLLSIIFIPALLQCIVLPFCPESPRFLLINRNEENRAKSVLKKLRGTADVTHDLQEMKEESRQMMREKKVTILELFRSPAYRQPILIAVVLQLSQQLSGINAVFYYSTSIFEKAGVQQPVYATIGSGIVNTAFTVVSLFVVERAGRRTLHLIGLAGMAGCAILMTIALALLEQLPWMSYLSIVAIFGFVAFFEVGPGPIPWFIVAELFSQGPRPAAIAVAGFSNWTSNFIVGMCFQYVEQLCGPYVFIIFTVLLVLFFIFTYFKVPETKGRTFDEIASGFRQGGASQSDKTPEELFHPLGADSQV

Row | Compound | inhibition [1] | inhibition [2] | inhibition [3]
1 | CN(C)Cc1cccc(-c2cc3c(-c4cnn(C)c4)c(Cl)cnc3[nH]2)c1 | 95.7% | 95% | 94.2%
2 | CCc1ccc(C(=O)Nc2cccc(CN3CCCN(Cc4ccc(O)cc4)CC3)c2)cc1 | 2.88% | -2.75% | 3.01%
3 | C(=N\Nc1nccc2sc(-c3cccnc3)cc12)/c1ccncc1 | 5.3% | 5.29% | 1.98%
4 | Cc1cc(N(CCCN(C)C)Cc2cc(F)cc(F)c2)nc(Nc2ccc(Cl)cc2)n1 | -0.3% | 0.46% | 1.83%
5 | Cc1cc(N)c2cc(NC(=O)/C=C/c3ccccc3)ccc2n1 | -0.18% | 0.45% | -0.79%
6 | CC(C)(CNC(=O)C1CCN(CCOc2ccc(Cl)cc2)CC1)c1nc(-c2ccc(Cl)c(O)c2)c(-c2ccncc2)[nH]1 | 0.46% | 1.55% | -0.21%
7 | CN1CCCC1CCNCc1cccc(-c2cnc(N(C)C3CCCCC3)nc2)c1 (stereo not drawn) | 102% | 102% | 101%
8 | CC/N=C(/NCCCCCCN/C(=N/CC)NCc1ccccc1)NCc1ccccc1 | 0.49% | -0.55% | -2.09%
9 | COc1nc2c(N3CCN(CCNCc4ccc5c(n4)NC(=O)CS5)CC3)ccnc2cc1F | 0.45% | -0.85% | 0.49%
10 | CCOc1cc(NCCCNc2ncc([N+](=O)[O-])cc2C)nc2ccccc12 | 1.72% | -1.69% | 0.83%
11 | Fc1ccc(-c2oc(C3CCN(CCc4ccc(-c5noc(=S)[nH]5)cc4)CC3)nc2COCC(F)(F)F)cc1 | 8.65% | 7.22% | 8.14%
12 | Cc1cc(-c2ccc(NC(=O)Nc3ccc4nccc(N5CCN(C)CC5)c4c3)cc2C)cc(C)n1 | 7.15% | 5.84% | 8.51%
13 | Cc1cc(OCC2CCN(c3ncc(C(=O)Nc4ccccc4)cc3Cl)CC2)ccc1F | 1.05% | -2.28% | 0.4%
14 | Cc1ccccc1OCCCN1CCN(CC(c2ccc(F)cc2)N2CCN(C(C)C)CC2)CC1 (stereo not drawn) | 13.1% | 12.5% | 14.9%
15 | O=C(NCCCCN1CCC(c2ccc3c(c2OCC2COCO2)CCCC3)CC1)c1ccc(-c2ccc(C(F)(F)F)cc2)cc1 (stereo not drawn) | -0.33% | 1.19% | 1.97%
16 | FC(F)(F)c1ccc(NC(=S)N2CCC(CCN3CCC(c4c[nH]c5ccccc45)CC3)CC2)cc1 | 5.27% | 3.8% | 5.31%
17 | O=C(/C=C/c1ccc(Cl)c(Cl)c1)NCCCCCN1CC[C@H](NC(=O)Nc2ccc(Oc3ccccc3)cc2)C1 | -0.32% | -1.24% | 1.17%
18 | CCOC(=O)N1CCN(CCCNc2c3ccccc3nc3ccccc23)CC1 | 6.23% | 4.08% | 1.91%

Row | Compound | inhibition [1] | inhibition [2] | inhibition [3]
19 | CC(C)Oc1cc2c(cc1NS(=O)(=O)c1ccc(-c3cccs3)cc1)CCN(C)CC2 | 5.11% | 2.07% | 1.94%
20 | N#Cc1ccc(-c2ccc(C(=O)NC3CCN(CCN4CCC(c5cn(CCO)c6ccccc56)CC4)CC3)cc2)cc1 | 1.3% | 1.27% | 1.44%
21 | Cc1ccc(Nc2nc(C)cc(NC3CC3)n2)cc1 | 8.73% | 6.75% | 7%
22 | O=[N+]([O-])c1ccc2c(c1)c1ccccc1n2Cc1ccccc1O | 0.12% | 1.04% | -2.69%
23 | COc1ccc(-c2nc3c(N)nc(N)nc3nc2C(C)C)cc1 | 15.6% | 30.7% | 21.4%
24 | O=C(NCCCN1CCCC1=O)NCc1ccccc1 | 0.3% | -0.23% | -0.11%
25 | c1ccc(CCNc2ncnc3c2[nH]c2ccccc23)cc1 | 3.67% | 11.6% | 3.69%
26 | Fc1cccc(Nc2nc(NCc3ccc(OCc4ccccc4)cc3)nc(Nc3cccc(F)c3)n2)c1 | 11.8% | 9.09% | 8.22%
27 | CC(Cc1ccc(NC(=O)c2ccc(CNCCCCc3ccccc3)cc2)cc1)NCCc1cccc(Cl)c1 (stereo not drawn) | 106% | 102% | 105%
28 | CC(C)(C)c1ccc(NC(=O)c2cccc(CN3CCCN(Cc4cccc(Cl)c4)CC3)c2)cc1 | 5.32% | 4.37% | 2.14%
29 | Cc1nnc2sc(-c3cccc(NC(=O)c4ccc(N5CCCCC5)c([N+](=O)[O-])c4)c3)nn12 | 0.34% | -1.03% | -0.5%
30 | COc1cc(NC(=O)/C=C/c2ccccc2OC(F)(F)F)cc(OCCN2CCC(O)(c3ccccc3)CC2)c1 | 7.57% | 5.55% | 5.81%
31 | Cc1cc(-c2ccc(CNCCc3cccs3)cc2)ccc1S(=O)(=O)NCc1ccccc1 | 13% | 17.3% | 8.49%
32 | COc1ccc(C(=O)CCC(=O)N(Cc2ccc(-c3ccc(CNCCc4ccc(S(C)(=O)=O)cc4)cn3)cc2)Cc2ccc3c(c2)OCO3)cc1F | 1.12% | -0.05% | -0.58%
33 | Cc1[nH]cnc1Cc1ccc2c(c1O)c1ccccc1n2C | 2.71% | -0.2% | -0.18%
34 | Cc1cc(N2CCCC2)nc(Nc2ccc(NC(=O)c3ccc4c(c3)OCO4)cc2)n1 | 13.5% | 3.61% | 5.78%
35 | CN(C)c1ccc(CN2CCC(NC(=O)c3ccc(-c4ccccc4F)s3)CC2)cc1 | -0.33% | -1.02% | -6.69%
36 | CN(C)c1ccc(OCCCCCCOc2ccccc2)cc1 | 1.32% | 1.77% | 1.98%
